# Test results: the supplement of paper PMC9023506
# Structures can show the parent of a compound that is named as a salt.
# How the values were obtained:
# Settings in all cases: 10 µM; exposure time: 3 h pre-incubation + 3 h imaging
# [1] = tested on: Danio rerio larvae (5 dpf); test: habituation to 1-s acoustic pulses, difference vs DMSO (percentage points (treated minus DMSO)); higher = more of the behaviour than the DMSO vehicle control
# In short: (§1)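 Library drugs were diluted 1000× from DMSO stocks into egg water to reach 10 µM and applied to 5-dpf wild-type zebrafish larvae in 96-well ProxiPlates, 48 larvae per drug. The larvae stayed exposed for 3 h before imaging and for the 3 h of imaging at 28.5 °C. Behaviour scores, given in percentage points, are the treated mean minus the vehicle mean for movement and upper-half location.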
# [2] = tested on: Danio rerio larvae (5 dpf); test: optomotor response to red moving lines, difference vs DMSO (percentage points (treated minus DMSO)); higher = more of the behaviour than the DMSO vehicle control
# In short: as §1
# [3] = tested on: Danio rerio larvae (5 dpf); test: optomotor response to green moving lines, difference vs DMSO (percentage points (treated minus DMSO)); higher = more of the behaviour than the DMSO vehicle control
# In short: as §1
# [4] = tested on: Danio rerio larvae (5 dpf); test: startle response to 20-s acoustic pulses, difference vs DMSO (percentage points (treated minus DMSO)); higher = more of the behaviour than the DMSO vehicle control
# In short: as §1
# [5] = tested on: Danio rerio larvae (5 dpf); test: excitability to 1-s acoustic pulses, difference vs DMSO (percentage points (treated minus DMSO)); higher = more of the behaviour than the DMSO vehicle control
# In short: as §1
# [6] = tested on: Danio rerio larvae (5 dpf); test: activity during period 15 (no stimuli), difference vs DMSO (percentage points (treated minus DMSO)); higher = more of the behaviour than the DMSO vehicle control
# In short: as §1
# [7] = tested on: Danio rerio larvae (5 dpf); test: optomotor response to fast red moving lines, difference vs DMSO (percentage points (treated minus DMSO)); higher = more of the behaviour than the DMSO vehicle control
# In short: as §1
# [8] = tested on: Danio rerio larvae (5 dpf); test: optomotor response to blue moving lines, difference vs DMSO (percentage points (treated minus DMSO)); higher = more of the behaviour than the DMSO vehicle control
# In short: as §1
smiles,measurement,setting,value
Clc1ccccc1C(c1ccccc1)(c1ccccc1)n1ccnc1 [Clotrimazole],habituation to 1-s acoustic pulses,[1],-1.97
same,optomotor response to red moving lines,[2],26.3
same,optomotor response to green moving lines,[3],-19.6
same,startle response to 20-s acoustic pulses,[4],4.06
C[C@H]1C[C@@H]2[C@H]([C@@H](O)C[C@@]3(C)[C@H]2CC[C@]3(O)C(=O)CO)[C@@]2(C)C=CC(=O)C=C12 [Methylprednisolone],habituation to 1-s acoustic pulses,[1],-1.22
same,optomotor response to red moving lines,[2],-1.93
same,optomotor response to green moving lines,[3],5.3
same,startle response to 20-s acoustic pulses,[4],-0.0848
C[C@]12CCC(=O)C=C1CC[C@@H]1[C@@H]2[C@@H](O)C[C@@]2(C)[C@H]1CC[C@]2(O)C(=O)CO [Hydrocortisone],habituation to 1-s acoustic pulses,[1],2.73
same,excitability to 1-s acoustic pulses,[5],1.67
same,optomotor response to red moving lines,[2],13
same,activity during period 15,[6],-3.01
CC(C)C(=O)OCC(=O)[C@@]12O[C@H](C3CCCCC3)O[C@@H]1C[C@H]1[C@@H]3CCC4=CC(=O)C=C[C@]4(C)[C@H]3[C@@H](O)C[C@@]12C [Ciclesonide],excitability to 1-s acoustic pulses,[5],4.96
same,optomotor response to red moving lines,[2],-8.97
same,activity during period 15,[6],-5.84
same,optomotor response,[7],-3.93
CN/C(=N\CCSCc1nc[nH]c1C)NC#N [Cimetidine],excitability to 1-s acoustic pulses,[5],-2.12
same,optomotor response to red moving lines,[2],5.88
Cn1cnc([N+](=O)[O-])c1Sc1ncnc2[nH]cnc12 [Azathioprine],excitability to 1-s acoustic pulses,[5],-0.039
same,activity during period 15,[6],8.85
same,optomotor response to blue moving lines,[8],9.74
same,startle response to 20-s acoustic pulses,[4],-1.29
C[C@]12CC[C@@H]3c4ccc(O)cc4C[C@@H](CCCCCCCCC[S+]([O-])CCCC(F)(F)C(F)(F)F)[C@H]3[C@@H]1CC[C@@H]2O (some centres not stated),optomotor response to red moving lines,[2],-3.73
same,optomotor response to green moving lines,[3],-7.68
same,startle response to 20-s acoustic pulses,[4],0.769
same,optomotor response,[7],3.52
Clc1ccc2nsnc2c1NC1=NCCN1 [Tizanidine hydrochloride],habituation to 1-s acoustic pulses,[1],-2.36
same,excitability to 1-s acoustic pulses,[5],3.69
same,activity during period 15,[6],-20.8
same,optomotor response to blue moving lines,[8],3.61
COc1cc2nc(N3CCN(C(=O)c4ccco4)CC3)nc(N)c2cc1OC [Prazosin hydrochloride],habituation to 1-s acoustic pulses,[1],0.4
same,excitability to 1-s acoustic pulses,[5],13.5
same,optomotor response to red moving lines,[2],-6.9
same,activity during period 15,[6],1.78
CCCCCOC(=O)Nc1nc(=O)n([C@@H]2O[C@H](C)[C@@H](O)[C@H]2O)cc1F [Capecitabine],excitability to 1-s acoustic pulses,[5],4.17
same,optomotor response to red moving lines,[2],4.71
same,startle response to 20-s acoustic pulses,[4],3
CC(C)n1c(/C=C/C(O)CC(O)CC(=O)O)c(-c2ccc(F)cc2)c2ccccc21 (configuration not stated) [Fluvastatin sodium],habituation to 1-s acoustic pulses,[1],4.04
same,optomotor response to red moving lines,[2],-2.5
same,activity during period 15,[6],5.99
same,startle response to 20-s acoustic pulses,[4],1.71
CC(=O)Nc1ccc(O)cc1 [Acetaminophen],optomotor response to blue moving lines,[8],5.11
same,optomotor response to green moving lines,[3],8.32
same,startle response to 20-s acoustic pulses,[4],-1.63
CCCc1nn(C)c2c(=O)[nH]c(-c3cc(S(=O)(=O)N4CCN(C)CC4)ccc3OCC)nc12 [Sildenafil citrate],habituation to 1-s acoustic pulses,[1],-2.79
same,optomotor response to green moving lines,[3],-1.55
CCOC(=O)N1CCC(=C2c3ccc(Cl)cc3CCc3cccnc32)CC1 [Loratidine],habituation to 1-s acoustic pulses,[1],-7.1
same,optomotor response to green moving lines,[3],-5.38
same,optomotor response,[7],-26.1
Cc1ccc(-c2cc(C(F)(F)F)nn2-c2ccc(S(N)(=O)=O)cc2)cc1 [Celecoxib],habituation to 1-s acoustic pulses,[1],-9.42
same,excitability to 1-s acoustic pulses,[5],6.46
same,optomotor response to blue moving lines,[8],-3.07
CC(CCc1ccc(O)cc1)NCCc1ccc(O)c(O)c1 (configuration not stated) [Dobutamine hydrochloride],optomotor response to green moving lines,[3],4.26
same,optomotor response,[7],-7.53
CCCCc1nc(Cl)c(CO)n1Cc1ccc(-c2ccccc2-c2nnn[nH]2)cc1 [Losartan potassium],activity during period 15,[6],3.67
same,optomotor response,[7],-3.43
O=C(O[C@@H]1C[C@@H]2C[C@H]3C[C@H](C1)N2CC3=O)c1c[nH]c2ccccc12 [Dolasetron mesylate],optomotor response to green moving lines,[3],-11.6
same,startle response to 20-s acoustic pulses,[4],2.42
same,optomotor response,[7],-6.96
CC1CNc2c(cccc2S(=O)(=O)N[C@@H](CCCNC(=N)N)C(=O)N2CC[C@@H](C)C[C@@H]2C(=O)O)C1 (some centres not stated) [Argatroban],habituation to 1-s acoustic pulses,[1],-0.436
same,optomotor response to blue moving lines,[8],4.3
COc1cc(N)c(Cl)cc1C(=O)NC1CCN(CCCOc2ccc(F)cc2)CC1OC (configuration not stated) [Cisapride],habituation to 1-s acoustic pulses,[1],6.52
same,optomotor response to blue moving lines,[8],4.41
same,optomotor response,[7],9.11
CNS(=O)(=O)Cc1ccc2[nH]cc(CCN(C)C)c2c1 [Sumatriptan succinate],habituation to 1-s acoustic pulses,[1],-0.62
same,optomotor response to green moving lines,[3],3.74
CCc1c2c(nc3ccc(OC(=O)N4CCC(N5CCCCC5)CC4)cc13)-c1cc3c(c(=O)n1C2)COC(=O)[C@]3(O)CC,optomotor response to blue moving lines,[8],1.97
same,startle response to 20-s acoustic pulses,[4],1.92
same,optomotor response,[7],0.47
CC(C)C(=O)Nc1ccc([N+](=O)[O-])c(C(F)(F)F)c1 [Flutamide],activity during period 15,[6],-0.963
same,optomotor response to green moving lines,[3],-1.99
Cc1ccsc1C(=CCCN1CCC[C@@H](C(=O)O)C1)c1sccc1C [Tiagabine hydrochloride],activity during period 15,[6],10.4
same,optomotor response to blue moving lines,[8],24.1
same,startle response to 20-s acoustic pulses,[4],5.98
CN1CCC[C@@H]1Cc1c[nH]c2ccc(CCS(=O)(=O)c3ccccc3)cc12 [Eletriptan hydrobromide],activity during period 15,[6],-0.424
same,optomotor response to green moving lines,[3],6.81
COC(=O)C1=C(C)NC(C)=C(C(=O)OC(C)C)C1c1cccc2nonc12 (configuration not stated) [Isradipine],habituation to 1-s acoustic pulses,[1],-13.5
same,excitability to 1-s acoustic pulses,[5],19.8
same,activity during period 15,[6],-12.3
same,optomotor response to blue moving lines,[8],-11.3
CCOc1cc(CC(=O)N[C@@H](CC(C)C)c2ccccc2N2CCCCC2)ccc1C(=O)O [Repaglinide],activity during period 15,[6],-1.47
same,optomotor response to green moving lines,[3],4.27
CNC(=O)c1cc(Oc2ccc(NC(=O)Nc3ccc(Cl)c(C(F)(F)F)c3)cc2)ccn1 [Sorafenib],optomotor response to blue moving lines,[8],-18.5
same,startle response to 20-s acoustic pulses,[4],-4.57
CC(C)c1nc(CN(C)C(=O)N[C@H](C(=O)N[C@@H](Cc2ccccc2)C[C@H](O)[C@H](Cc2ccccc2)NC(=O)OCc2cncs2)C(C)C)cs1 [Ritonavir],optomotor response to green moving lines,[3],-6.36
O=C(Nc1c(Cl)cncc1Cl)c1ccc(OC(F)F)c(OCC2CC2)c1 [Roflumilast],optomotor response to blue moving lines,[8],-1.76
same,startle response to 20-s acoustic pulses,[4],1.99
